PfHsp40 yeast – compounds rescuing yeast from Plasmodium falciparum HSP40 toxicity | 340,000 tested, 0.68% active | S. cerevisiae expressing PfHsp40, growth rescue, ATP luminescence | growth rescue, % at 12.5 µM | AID 504582; in the data active = growth rescue above about 28%, passing the limit was not always enough;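 also: yeast W303a lacking pdr1 and pdr3 grown in galactose medium; growth measured after three days at 30 °C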
Sa RN4220 lethal – S. aureus RN4220 growth inhibition; OD600, 16 h; inhibition, % (concentration not given with the values); 330,000 tested, 0.33% active; AID 1259311; in the data active = inhibition above about 85%;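 also: plate controls were untreated cells for no effect and reference antibiotic for full effect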
DUSP3 inh – DUSP3 (human) phosphatase inhibition; inhibition, % at 13.3 µM; P51452; 290,000 tested, 0.52% active; AID 1654; recombinant VHR phosphatase, pNPP absorbance; in the data active = inhibition above about 50%
Sa ugtP lethal – compounds lethal to S. aureus RN4220 ugtP deletion mutant. OD600 growth, 16 h. growth inhibition, % (concentration not given with the values). 330,000 tested, 0.54% active. AID 1259309; in the data active = growth inhibition above about 68%;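 also: plate controls were untreated wells for no effect and antibiotic for full effect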
PrPC surface inh – inhibitors of human cell surface prion protein PrPC; TR-FRET read-out; AID 720596; 370,000 tested, 0.43% active; inhibition, % at 13.8 µM; in the data active = inhibition above about 24%; also: 0% = median of the test wells and 100% = reference compound wells
PrPC confirm – confirmation of inhibitors of cell surface human prion protein | shares compounds with PrPC surface inh | cell surface PrPC level, TR-FRET | inhibition, % at 13.8 µM | 1,500 tested, 65% active; in the data active = inhibition above about 25%
LD9 tox – LD9 cell cytotoxicity, PrPc inhibitor counter-screen; LD9 cells cytotoxicity, luminescence viability; AID 743201; inhibition, % at 13.8 µM; shares compounds with PrPC surface inh; 1,500 tested, 29% active; in the data active = inhibition above about 9.5%
Starred values were filed as active, the others as inactive; . = no result shown. The list is not random: actives were taken first. Their share in the collection is about 1.8%.

SMILES	PfHsp40 yeast	Sa RN4220 lethal	DUSP3 inh	Sa ugtP lethal	PrPC surface inh	PrPC confirm	LD9 tox
Cc1ccccc1C(=O)NN1C(=O)CSC1=S	-1.3	5.1	4.0	-4.7	34.5*	11.1	-6.2
C#CCn1c(=NC(=O)c2ccc(Br)s2)sc2cccc(OC)c21	-0.1	-26.2	27.8	51.5	29.8*	81.3*	2.5
OCCN1CCN(C(=S)c2ccc(Cl)cc2)CC1	0.5	6.2	-6.0	6.6	2.5	.	.
COc1cc(Cn2c3ccc(NC(=O)CCc4ccc(O)cc4)cc3c(=O)n2C)ccc1F	.	.	.	.	28.5*	20.0	-5.4
CC(C)c1nc(SCC(=O)N2CC(=O)Nc3ccccc32)c2ccccc2n1	0.3	-3.3	16.6	3.8	79.8*	103.7*	-0.1
CN(C(=O)c1cccc(NC(=O)Cc2ccc(NC(=O)C3CCN(S(=O)(=O)c4cccc([N+](=O)[O-])c4)CC3)cc2)c1)C1CCC1	1.4	5.5	.	-2.5	-3.2	.	.
CC(C)(C)C1COC(=O)CCC=CCC(CC(=O)NC(CO)Cc2ccccc2)C(=O)N1 (stereo not given)	.	8.3	.	2.7	.	.	.
CNc1ccccc1C(=O)OC	-1.1	3.9	22.0	-14.3	6.2	.	.
CC(C)c1ccc(O)c(NC(=O)c2cccnc2)c1	0.5	23.5	18.1	-7.5	-4.4	.	.
O=C(Nc1ccc(F)cc1)c1nc(S(=O)(=O)Cc2ccccc2)ncc1Cl	0.8	.	-52.1	.	66.1*	63.6*	94.0*
CC(=O)c1sc(NC(=O)C(C)C)nc1C	-0.1	2.3	16.7	7.6	33.4*	35.4*	-3.1
COCCCNc1ccn2nc(-c3ccc(OCc4ccccc4)cc3)cc2n1	.	.	.	.	41.6*	29.6*	1.9
Cc1ccc(NC(=O)CCC(=O)NN=Cc2ccccc2O)cc1	.	-2.4	.	-1.8	.	.	.
Cc1ccccc1CN1C(=O)CN(S(C)(=O)=O)CC1(C)C(=O)NCc1ccccc1 (stereo not given)	.	.	.	.	25.2*	0.2	-4.7
COc1ccc(C(C)=NOCC(=O)N=Nc2c(O)[nH]c3ccc(Br)cc23)cc1	.	-3.8	.	-20.2	.	.	.
CCCSC(N)=NN=Cc1ccccc1O	.	9.5	.	-3.1	.	.	.
CCc1sc(C(=O)Nc2nccs2)cc1C	4.1	-1.5	5.9	-1.8	3.6	.	.
O=C(NC(Nc1nc2ccc([N+](=O)[O-])cc2s1)(C(F)(F)F)C(F)(F)F)c1ccccc1Cl	0.2	100.0*	12.7	98.5*	66.7*	66.2*	63.2*
Cc1onc(-c2ccccc2Cl)c1C(=O)NCc1ccc2c(c1)cc(C)n2C	2.9	-15.3	18.1	-6.1	65.5*	9.5	-3.3
C[C@@]12C(=O)Nc3ccc(Cl)cc3C(=O)N1[C@H]1c3cc(Cl)ccc3OC[C@@H]1[C@@H]2c1ccccc1	-0.8	.	.	.	26.0*	16.2	-7.9
COc1ccc(C(=O)NCc2ccc3c(c2)cc(C)n3C)cc1	-0.9	4.4	7.4	0.1	66.0*	8.9	-4.8
N#CC(=Cc1ccc(N2CCCCC2)o1)C(=O)Nc1ccc2ccccc2c1	.	-3.2	.	2.2	.	.	.
COC(=O)c1ccc(C23CC4(C2)C(CN(CC2CCCCC2)C4c2ccccc2)C3c2ccc(Cl)nc2)cc1 (stereo not given)	.	-1.4	.	-1.5	.	.	.
COc1ccc(Br)cc1Cn1nnc(C(=O)Nc2ccc3c(c2)OCCO3)c1N	5.0	2.0	-14.6	0.3	25.0*	17.7	-0.3
Cn1c(=S)c2[nH]c(SCC3CCCO3)nc2n(C)c1=O (stereo not given)	6.4	.	.	.	-0.1	.	.
SMILES	PfHsp40 yeast	Sa RN4220 lethal	DUSP3 inh	Sa ugtP lethal	PrPC surface inh	PrPC confirm	LD9 tox
COc1ccc(NC(=O)Nc2ccc(Cc3ccncc3)cc2)c(OC)c1	-0.5	0.0	4.3	10.8	26.5*	21.3	-5.6
Nc1ccc2ccc(NS(=O)(=O)N3CCCCC3)cc2c1	.	.	.	.	30.7*	12.5	9.0
NC(=O)C1CCN(C(=O)c2cc(-c3ccccc3Cl)nc3ccccc23)CC1	-0.7	0.5	.	4.6	42.5*	43.2*	-4.6
COc1ccc(CN2CC(Cc3ccccc3)C(CC(=O)Nc3ccccc3)C2=O)cc1 (stereo not given)	.	5.9	.	0.3	.	.	.
Cc1ccccc1OCCC(=O)Nc1ccc2c(C)cc(=O)oc2c1	-0.7	1.1	-1.5	1.9	38.0*	26.6*	-0.8
CC(C)[C@H](N)C(=O)NC[C@H](CC(=O)NCC1CCC(C(=O)O)CC1)c1ccc(Cl)cc1 (stereo not given in full)	.	4.1	.	9.9	.	.	.
Cc1ccc(NC(=O)c2nc(S(=O)(=O)Cc3ccccc3)ncc2Cl)cc1	1.2	.	23.9	.	83.8*	56.5*	92.5*
c1ccc(Cc2nnc(Sc3ccccc3)c3ccccc23)cc1	0.1	0.1	-2.4	46.0	52.5*	71.2*	-14.0

Source: PubChem BioAssay (several laboratories)
